The record followed here is a collection of fitness landscapes (doi:10.1016/j.celrep.2020.107928).

The full ranking holds about 81,000 sequences; the median of “one-hybrid fitness for binding NBS DNA” is about -0.1, and the highest 2% start at about 0.36. The list comes from a sample in which the highest values are over-represented; it also holds similar and randomly drawn sequences.

Sequences and labels used below:
B1: Caulobacter ParB omega fusion; a variant is named by its letters at X, in order, B8GW30 (parent)
chain: MESVVVGEPGMSEGRRGLGRGLSALLGEVDAAPAQAPGEQLGGSREAPIEILQRNPDQPRRTFREEDLEDLSNSIREKGVLQPILVRPSPDTAGEYQIVAGERAWRAAQRAGLKTVPIMVRELDDLAVLEIGIIENVQRADLNVLEEALSYKVLMEKFERTQENIAQTIGKSXSHVANXMRLLXLPDEVQSYLVSGELTAXHARAIAAAADPVALAKQIIEGGLSVRETEALARKAPNLSAGKSKGGRPPRVKDTDTQALESDLSSVLGLDVSIDHRGSTGTLTITYATLEQLDDLCNRLTRGI

Variants of B1 are the subject of the test. The test can be described thus: one-hybrid fitness for binding NBS DNA (the Noc-binding site; scaled: cognate 1, non-cognate 0); higher = stronger binding. As to conditions: with NBS DNA site. In short, it runs like this: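 The reporter was HIS3, with the binding site 19 bp from the promoter, in E. coli USO used for bacterial one-hybrid selection of Caulobacter ParB libraries with four specificity codons randomised. Growth was on M9 lacking histidine, with 0.1 mM IPTG and 5 mM 3-AT, for 48 hours at 37°C. Illumina sequencing covered plasmids before and after selection; three replicate libraries were pooled and variants with under 10 reads dropped. A fitness score is the log change in variant-to-wild-type read ratio, rescaled to the cognate and non-cognate references.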
In the case of TKRI, the “one-hybrid fitness for binding NBS DNA” value is at most 0.2.
The figure for FEYS is at most 0.2; for SKTD it is at most 0.2.
The figure for HPSA is at most 0.2; for RYAA it is at most 0.2.
In the case of WFRC, the “one-hybrid fitness for binding NBS DNA” value was at most 0.2.
Regarding AMMM, the “one-hybrid fitness for binding NBS DNA” value is at most 0.2.
The figure for SFTI is at most 0.2.
The result for QIST reads 0.311; that for QCST, 0.553.
The result for QPST reads at most 0.2.
Take KDHS: the “one-hybrid fitness for binding NBS DNA” value was at most 0.2.
The result for QTKT reads 0.883; that for DTKT, at most 0.2; that for QTVT, 0.517.
With NTKT, the “one-hybrid fitness for binding NBS DNA” value was at most 0.2.
IWTS: the “one-hybrid fitness for binding NBS DNA” value was at most 0.2.
The figure for SWRY is at most 0.2; for VSWL it is at most 0.2; for RRWC it is 0.393.
For the variant RRDC, the “one-hybrid fitness for binding NBS DNA” value stood at 0.318.
The figure for MVES is at most 0.2; for RSWC it is at most 0.2.
For the variant RCWC, the “one-hybrid fitness for binding NBS DNA” value is at most 0.2.
Take MVER: the “one-hybrid fitness for binding NBS DNA” value was determined as 0.34.
As to RRRC, the “one-hybrid fitness for binding NBS DNA” value was determined as 0.39.
The result for MVEC reads 0.453; that for RRYC, 0.313.
The figure for RKYC is at most 0.2; for RKRC it is 0.4; for RKDC it is at most 0.2.
For RQIE, the “one-hybrid fitness for binding NBS DNA” value was at most 0.2.
In the case of ITGG, the “one-hybrid fitness for binding NBS DNA” value is at most 0.2.
The result for VFDW reads at most 0.2; that for QNAP, at most 0.2.
Regarding SDVV, the “one-hybrid fitness for binding NBS DNA” value was at most 0.2.
With ANIL, the “one-hybrid fitness for binding NBS DNA” value is at most 0.2.
As to GEAG, the “one-hybrid fitness for binding NBS DNA” value is at most 0.2.
The result for AWVG reads at most 0.2.
Take LYSD: the “one-hybrid fitness for binding NBS DNA” value is at most 0.2.
The result for VKHG reads at most 0.2; that for FRVT, at most 0.2.
The result for LRPY reads at most 0.2.
Turning to RCRC, the “one-hybrid fitness for binding NBS DNA” value was determined as 0.391.
For RSRC, the “one-hybrid fitness for binding NBS DNA” value came to 0.355.
Turning to RPRC, the “one-hybrid fitness for binding NBS DNA” value was at most 0.2.
As to AGSH, the “one-hybrid fitness for binding NBS DNA” value was at most 0.2.
In the case of ISGM, the “one-hybrid fitness for binding NBS DNA” value was at most 0.2.
With RNKH, the “one-hybrid fitness for binding NBS DNA” value was determined as 0.237.
The figure for RNKN is at most 0.2; for RNVR it is at most 0.2; for RNVS it is at most 0.2.
Consider RNRR, for which the “one-hybrid fitness for binding NBS DNA” value turned out to be 0.504.
The figure for RNIR is at most 0.2; for RNYR it is at most 0.2; for RNNP it is at most 0.2.
The result for RNKS reads 0.489.
Regarding RNDS, the “one-hybrid fitness for binding NBS DNA” value was at most 0.2.
On to RNKR, for which the “one-hybrid fitness for binding NBS DNA” value was 0.535.
The result for RNNS reads 0.388; that for GHAT, at most 0.2.
As for RHRC, the “one-hybrid fitness for binding NBS DNA” value is 0.295.
The result for IAAT reads at most 0.2; that for AKCT, at most 0.2; that for RNDR, at most 0.2.
The result for RNND reads at most 0.2.
The figure for RNNR is 0.381; for TPFG it is at most 0.2; for MWSR it is at most 0.2.
HRYM: the “one-hybrid fitness for binding NBS DNA” value is at most 0.2.
The figure for RRKC is 0.375; for RRVC it is 0.414.
The result for RRLC reads 0.301.
In the case of RPVC, the “one-hybrid fitness for binding NBS DNA” value was at most 0.2.
With RRHC, the “one-hybrid fitness for binding NBS DNA” value was determined as 0.363.
The result for RCVC reads at most 0.2; that for PACV, at most 0.2; that for QHSI, at most 0.2.
KQRS: the “one-hybrid fitness for binding NBS DNA” value was found to be 0.224.
The result for QQRF reads 0.387; that for QQRD, 0.286; that for QQRL, 0.329.
The figure for QQRS is 0.714.
For the variant QQQN, the “one-hybrid fitness for binding NBS DNA” value is at most 0.2.
For the variant QQQS, the “one-hybrid fitness for binding NBS DNA” value was found to be 0.428.
For the variant QQRH, the “one-hybrid fitness for binding NBS DNA” value worked out at 0.645.
The figure for QQQH is at most 0.2; for QQRP it is 0.312; for QQFF it is at most 0.2.
The figure for QQYF is at most 0.2; for DWKY it is at most 0.2.
Regarding RGQM, the “one-hybrid fitness for binding NBS DNA” value was at most 0.2.
The result for NLNF reads at most 0.2; that for VHRM, at most 0.2.
The result for GFMT reads at most 0.2; that for YDNR, at most 0.2.
The result for NHAS reads at most 0.2.
